Drawing on PubChem BioAssay (NCI), this text covers growth for seven compounds.

Among the test systems are NCI-H23 lung; NCI-H226 lung; NCI-H322M lung; HOP-62 NSCLC; NCI-H460 lung; HOP-92 NSCLC; NCI-H522 lung; A549/ATCC NSCLC; 786-0 renal; COLO 205 colon; DU-145 prostate; K-562 leukemia; MALME-3M melanoma; MDA-MB-231 breast; RXF 393 renal; SF-268 CNS; SF-539 CNS; UACC-257 melanoma; M14 melanoma; SF-295 CNS.
What all share (test): NCI-60 one-dose screen, 48 h (100 = growth as untreated, 0 = no growth, -100 = all killed)
Holding throughout (conditions): 10 µM unless noted

About 83,000 compounds went through this panel and 20% of them were active in at least one assay; those are over-represented in the sample as a whole.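 Compound tested at a single concentration for 48 hours in 96-well plates; a percent growth value below 10 was scored as active.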 Values without a mark were called inactive. Calls of active or inactive are those of the source.

Turning to `O=C(Nc1cccc(-n2cc(-c3ccncc3)c(-c3ccc(Cl)c(O)c3)n2)c1)Nc1cc(C(F)(F)F)cc(C(F)(F)F)c1`, the growth with NCI-H23 lung is -7.93% (active); in the test with NCI-H226 lung it was 1.17% (active); in the test on NCI-H322M lung, 5.11% (active); with HOP-62 NSCLC, -86.1% (active); in the test on NCI-H460 lung it was -55.7% (active); with HOP-92 NSCLC, -45.8% (active). The growth in the test on NCI-H522 lung is -50.1% (active); in the test with A549/ATCC NSCLC, -32.4% (active); with 786-0 renal, -46.8% (active); in the test with COLO 205 colon, -97.3% (active); in the test with DU-145 prostate, -28.2% (active); in the test with K-562 leukemia, -19.5% (active). The growth in the test on MALME-3M melanoma is -23% (active); with MDA-MB-231 breast it was -88.9% (active); in the test on RXF 393 renal, -66.7% (active); in the test on SF-268 CNS, -36.4% (active); with SF-539 CNS, -63% (active); in the test with UACC-257 melanoma, -50.9% (active). For the same compound, the growth in the test on M14 melanoma was -37.2% (active).
For `C=C(C)[C@@H]1C[C@@H]2Cc3cc(F)ccc3N1O2`, the growth in the test on NCI-H23 lung was 96.6%; in the test on NCI-H226 lung, 99.1%; in the test on NCI-H322M lung, 104%; in the test with HOP-62 NSCLC it was 94.4%; in the test with NCI-H460 lung, 102%; in the test on HOP-92 NSCLC, 56.1%. The growth in the test on NCI-H522 lung is 91.3%; with A549/ATCC NSCLC, 97.9%; in the test on 786-0 renal it was 103%; with COLO 205 colon, 106%; with DU-145 prostate it was 114%; in the test on MALME-3M melanoma it was 83%. Further, the growth with MDA-MB-231 breast is 99.8%; in the test on RXF 393 renal it was 108%; in the test with SF-268 CNS, 101%; in the test with SF-295 CNS, 106%; in the test on SF-539 CNS it was 95.6%; in the test with UACC-257 melanoma, 99.1%. For the same compound, the growth in the test on M14 melanoma is 95.5%.
In the case of `Cc1ccc(-c2cc3nc(-c4ccccc4)nc(C(Cl)Cl)n3n2)cc1`, the growth in the test on NCI-H23 lung is 30.3%; in the test with NCI-H226 lung it was 70.9%; with NCI-H322M lung, -85.9% (active); in the test with HOP-62 NSCLC it was -60.1% (active); with NCI-H460 lung, -48% (active); in the test on HOP-92 NSCLC, -81.5% (active). The growth is 95.4% in the test with NCI-H522 lung; -58.1% (active) in the test with A549/ATCC NSCLC; -79.3% (active) in the test on 786-0 renal; -66.1% (active) in the test with COLO 205 colon; -93.9% (active) in the test with DU-145 prostate; 20.2% in the test with K-562 leukemia. The growth is -3.1% (active) in the test with MALME-3M melanoma; -49.7% (active) with MDA-MB-231 breast; -56.6% (active) with SF-268 CNS; -69.8% (active) with SF-295 CNS; -60.4% (active) in the test on SF-539 CNS; 18.3% with UACC-257 melanoma. Also, the growth with M14 melanoma is 96.2%.
Take `COc1cc(/C=C/c2cc(/C=C/c3ccc(O)c(OC)c3)n(C(N)=O)n2)ccc1O`: the growth in the test with NCI-H23 lung was -4% (active); in the test with NCI-H226 lung it was 11.9%; in the test with NCI-H322M lung, -1.78% (active); in the test with HOP-62 NSCLC it was -3.02% (active); in the test on NCI-H460 lung, 0.571% (active); in the test with HOP-92 NSCLC it was -42.8% (active). Besides, the growth is -21.2% (active) in the test with NCI-H522 lung; 3.16% (active) with A549/ATCC NSCLC; -45.8% (active) in the test with 786-0 renal; -37.7% (active) in the test on COLO 205 colon; 2.11% (active) in the test with DU-145 prostate; -23% (active) in the test on K-562 leukemia. Besides, the growth with MALME-3M melanoma was -4.94% (active); in the test on MDA-MB-231 breast, 3.7% (active); in the test with SF-268 CNS it was -10.7% (active); in the test with SF-295 CNS it was 4.87% (active); in the test on SF-539 CNS, -26.3% (active); with UACC-257 melanoma it was 0.83% (active). Moreover, the growth with M14 melanoma was -66.2% (active).
Regarding `COc1cc(/C=C/C(=O)c2ccc(Nc3ncnc4cc(OC)c(OC)cc34)cc2)cc(OC)c1`, the growth with NCI-H23 lung was 94.7%; in the test on NCI-H226 lung it was 113%; in the test with NCI-H322M lung, 105%; in the test on HOP-62 NSCLC, 116%; in the test on NCI-H460 lung, 109%; with HOP-92 NSCLC, 76.4%. Besides, the growth in the test on NCI-H522 lung was 92.4%; in the test with A549/ATCC NSCLC it was 84.9%; in the test with 786-0 renal it was 92.3%; in the test on COLO 205 colon, 117%; with DU-145 prostate, 115%; with K-562 leukemia, 41.3%. Moreover, the growth in the test with MALME-3M melanoma is 118%; in the test with MDA-MB-231 breast it was 104%; in the test on SF-268 CNS it was 98.4%; in the test on SF-295 CNS, 93.3%; in the test with SF-539 CNS, 101%; in the test with UACC-257 melanoma it was 95.1%. The growth with M14 melanoma is 112%.
As to `O=[N+]([O-])c1cnc(Sc2ccncn2)s1`, the growth in the test with NCI-H23 lung is 77%; in the test with NCI-H226 lung, 110%; with NCI-H322M lung it was 99.1%; with HOP-62 NSCLC it was 92%; in the test with NCI-H460 lung it was 97.3%; with HOP-92 NSCLC it was -64.9% (active). Moreover, the growth was -79.1% (active) with NCI-H522 lung; 95.9% in the test on A549/ATCC NSCLC; 93.1% with 786-0 renal; -77.4% (active) with COLO 205 colon; -21.5% (active) in the test on DU-145 prostate; -44.4% (active) in the test with K-562 leukemia. Moreover, the growth was -63.5% (active) in the test with MALME-3M melanoma; 75.4% in the test on MDA-MB-231 breast; 35.7% in the test with SF-268 CNS; 102% in the test on SF-295 CNS; 91.1% in the test on SF-539 CNS; -18.7% (active) in the test on UACC-257 melanoma. Also, the growth with M14 melanoma was 6.85% (active).
As to `CC(=O)Nc1nc(N)nc(NC(C)=O)c1N=O`, the growth is 95.3% with NCI-H23 lung; 105% in the test with NCI-H226 lung; 140% in the test with NCI-H322M lung; 106% in the test on HOP-62 NSCLC; 123% in the test on NCI-H460 lung; 108% in the test on HOP-92 NSCLC. Also, the growth is 101% in the test on NCI-H522 lung; 107% with A549/ATCC NSCLC; 106% in the test with 786-0 renal; 116% with COLO 205 colon; 107% in the test with DU-145 prostate; 124% with K-562 leukemia. Moreover, the growth in the test with MDA-MB-231 breast is 114%; with RXF 393 renal it was 135%; with SF-268 CNS, 98.7%; with SF-539 CNS it was 105%; in the test on UACC-257 melanoma it was 113%; with M14 melanoma, 104%.
